# Rows were chosen to be rich in hits. Some 3.6% of all compounds tested hit in one or more screens of this group.
# Pf apPOL inh: Pf-apPOL DNA polymerase inhibition | Recombinant Pf-apPOL, molecular beacon fluorescence, 1.5 h | actives 0.25% (n = 210,000) | inhibition, % at 10 µM
# mHTT-CaM PPI inh: disrupts binding of mutant huntingtin to calmodulin. P42858. AlphaScreen His-mHTT/GST-CaM binding, luminescence. inhibition, % at 15 µM. actives 3.6% (n = 190,000);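 further: 0% = both proteins with DMSO and 100% = one protein alone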
# Starred values were filed as active, the others as inactive; nt = no result given. No stated cut-off is given here; in the data, active means inhibition above about 50%; inactive means the rest.
SMILES,Pf apPOL inh,mHTT-CaM PPI inh
COc1cc(CNC(=O)C2CCN(c3nccc(C)n3)CC2)cc(OC)c1OC,-3,-9
Fc1ccccc1C1C2=C(Nc3ncnn31)c1cc(Cl)ccc1OC2c1cccs1 (stereo not drawn),9,17
CC(C)CC1C(=O)N(Cc2cn(Cc3ccco3)nn2)CCS(=O)(=O)N1Cc1ccc(-c2ccc(F)nc2)cc1 (stereo not drawn),-6,60*
C=Cc1c(SC)sc(C(=O)O)c1C,-3,nt
COCCOCC1CCNCC1,-13,1
O=C(O)c1cnn2cccnc12,-1,9
Cc1cccc(C)c1NC(=O)C1(N(CC(C)C)C(=O)Cn2nnnc2N)CCCCC1,-4,9
O=C1c2ccccc2-c2cc(Cl)nc3ccc(Cl)c1c23,-2,5
CC1CCN(C(=O)c2cc3n(n2)C(C(F)(F)F)CC(c2ccccc2)N3)C2CCCCC12 (stereo not drawn),-11,58*
CC(C)(Oc1ccc(Cl)cc1)C(=O)Nc1nnc(-c2ccsc2)o1,-112,43
O=C(NC1CC1)c1cc2cc(Br)ccc2[nH]1,0,3
O=C(Sc1cccc2cccnc12)c1ccc([N+](=O)[O-])cc1,-2,100*
COc1ccccc1NC(=O)c1cc2c(n1C)CCN(Cc1cccc(C)c1)C2,-4,63*
Cc1c(C2=N/C(=C/c3cccc([N+](=O)[O-])c3)C(=O)O2)cccc1[N+](=O)[O-],-2,4
COc1ccc2c(Cl)c(C(=O)Nc3cc(C)ccc3C)sc2c1Cl,-3,0
O=C(c1cccc(Cl)c1)N1CCC(=O)N([C@H](COCc2ccccc2)Cc2ccccc2)CC1,-4,66*
COc1cccc(CN2CCc3c(cc(C(=O)NC(C)C)n3C)C2)c1,2,34
O=C1OC(c2ccccc2Cl)=N/C1=C\c1cccc(Br)c1,-4,14
O=C1CC(c2ccc(Cl)cc2)CC2=C1C(c1ccccc1[N+](=O)[O-])Nc1ccccc1N2 (stereo not drawn),-7,25
NC(=O)C1CCc2sc(C(=O)N3CCCCCC3)cc2C1 (stereo not drawn),-4,-1
COc1cc(/C=C2/C(=O)N(c3ccc(Cl)c(Cl)c3)N=C2C)ccc1OCC(=O)O,-7,51*
Cn1nc(C(=O)NCc2ccccc2)c2c1CCN(C(=O)C1CCC1)C2,-9,36
Cc1nc(C(=O)Nc2ccccc2)c(C)n1C1CCN(S(C)(=O)=O)CC1,-1,2
O=C(Cc1cccc(F)c1)N1CCC(n2nc(-c3ccsc3)ccc2=O)CC1,-4,35
O=C(Nc1ccccc1)C(Cc1c[nH]c2ccccc12)NC(=O)C(c1ccccc1)c1ccccc1 (stereo not drawn),1,89*
SMILES,Pf apPOL inh,mHTT-CaM PPI inh
Nc1ccc2cc(Br)c3ccccc3c2c1,nt,59*
COc1ccc(-c2nc3cc(C)ccn3c2NC(=O)C2CCCC2)cc1,7,31
Cc1c(N=Cc2cn(-c3ccccc3)nc2-c2cccnc2)c(=O)n(-c2ccccc2)n1C,-8,31
O=C(Nc1nnc(-c2ccccc2)s1)c1ccccc1Cl,2,-2
Cc1cccc(CC(=O)N2CCc3c(c(C(=O)NCc4ccc(Cl)cc4)nn3C)C2)c1,-12,59*
Cn1nnc2cc(CNC(=O)c3ccccn3)ccc21,0,-2
O=C(c1ccccn1)N1CCCC2(C1)Nc1ccccc1NC2=NCc1ccccc1 (stereo not drawn),-9,45
COc1ccc(-c2n[nH]c(C)c2Oc2ccc(F)cc2)c(O)c1,-8,34
CC1CC(=O)N(c2ccc(N3CC4(C)CC3CC(C)(C)C4)c([N+](=O)[O-])c2)C1=O (stereo not drawn),-18,37
CCc1c(C2CCN(C(=O)Cc3cccs3)CC2)noc1N,-1,3
CN(C)c1ccc(CN2CCc3nc(N4CCN(c5ncccn5)CC4)ncc3C2)cc1,-3,100*
O=C(C=CNc1cccc(O)c1)c1ccc(Cl)cc1,3,16
Cc1ccccc1Cc1c(C)nc2c(C(=O)NCCc3ccccc3)cnn2c1C,-5,51*
Cc1nc(Oc2cccnc2)c2oc3ccccc3c2n1,-1,-2
Cn1c(-c2cccs2)nn(CCNC(=O)c2ccccc2C(F)(F)F)c1=O,-7,-10
N#CC1=C(N)Oc2cc(O)ccc2C1c1ccc(Cl)c(Cl)c1 (stereo not drawn),-6,100*
CCC(=O)NC1CCc2[nH]c3ccc(C)cc3c2C1 (stereo not drawn),-4,26
C=CCn1c(CSc2ccccc2[N+](=O)[O-])n[nH]c1=S,60*,nt
CCN(CC)c1ccc(N)c(C)c1,-9,58*
COc1cccc(C2CC(C(F)(F)F)n3ncc(C(=O)NCc4ccc(F)cc4)c3N2)c1 (stereo not drawn),-7,64*
CCN1C(=O)C(CC(=O)Nc2ccccc2C)SC1=Nc1ccccc1 (stereo not drawn),2,-1
Cc1ccc(NC(=O)Cc2nnc(-c3ccc4ncccc4c3)o2)c(Cl)c1,-1,4
CCNC(=O)c1ccc(CN2CCN(c3ccccc3F)CC2)o1,-3,-5
CCC1CCCN1CNC(=O)c1cc(OC)c(OC)c(OC)c1 (stereo not drawn),1,-1
c1ccc(Cc2c[nH]c3ccccc23)cc1,-1,61*
SMILES,Pf apPOL inh,mHTT-CaM PPI inh
CCOc1cc(/C=C2\C(=O)ON=C2C)cc(Br)c1OCc1ccc(F)cc1,-4,75*
COCOCCn1cc(CN2CCS(=O)(=O)N(Cc3ccc(-c4cccc(CO)c4)cc3)C(C(C)C)C2=O)nn1 (stereo not drawn),-11,23
O=C(CCc1cc2ccccc2[nH]c1=O)N1CCCCC1,-3,-7
Cc1cccc(CNC(=O)c2nn(C)c3c2CN(C(=O)c2cccc(C)c2)CC3)c1,-7,74*
Cc1ccccc1NC(=O)Nc1cccnc1N(C)C,-4,6
CSc1cccc(NC(=O)C(=O)NCCC2=CCCCC2)c1,-6,-14
COc1c(C(=O)N2CCN(c3ccccc3F)CC2)sc2cccc(F)c12,1,13
N#CSC(C#N)Cc1ccccc1 (stereo not drawn),-7,42
COc1ccc([N+](=O)[O-])cc1N=Cc1cc(OC)c(OC)c(OC)c1,-7,-1
COc1cccc(NC(=O)NCC(c2ccco2)N2CCc3ccccc3C2)c1OC (stereo not drawn),-7,-4
CCn1cc2c3c(cccc31)CN(C(=O)c1cccc(OC)c1)CC2,-2,69*
CC(CCc1ccccc1)NC(=O)c1csc(-c2ccncc2)n1 (stereo not drawn),-1,79*
COc1cccc(-c2nc(C3CCN(C(=O)c4nn(C)c5ccccc45)CC3)no2)c1,2,-4
CC(=O)Nc1ccc(NC(NC(=O)c2cccs2)C(=O)c2ccccc2)cc1 (stereo not drawn),-5,9
O=c1[nH]c2ccc(Br)cc2c(=O)n1C1CCCCC1,-3,52*

# Compound activity from PubChem BioAssay.
